In PubChem BioAssay (EPA / NIEHS):
Activity calls are given as the source filed them. How the source made its calls: active means hit-call score of the fitted dose curve at least 0.9, where 1 is the maximum; inactive means score below 0.9.

Columns and labels:
Conditions in all cases: mRNA level, 48 h; actives raise or lower the signal
[1] = read-out: Bcl-2 (BAX) gene, BAX (gene 581); assay: LTEA_HepaRG_BAX: Life Technologies and Expression Analysis (LTEA) Assay for Bcl-2 (BAX) gene using HepaRG (AID 2283470)
Method in brief: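 Human HepaRG cells treated in duplicate for 48 h across eight concentrations (max 100 uM, 0.5% DMSO); BAX expression measured by qRT-PCR.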

[2] = read-out: adenosine kinase (ADK) gene, ADK (gene 132); assay: LTEA_HepaRG_ADK: Life Technologies and Expression Analysis (LTEA) Assay for adenosine kinase (ADK) gene using HepaRG (AID 2283471)
Method in brief: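 Read-out is ADK transcript level measured by qRT-PCR and normalised to three housekeeping genes. Cells are human HepaRG, dosed for 48 h at up to 100 uM in 0.5% DMSO. Gain or loss of signal is fitted against DMSO controls.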

[3] = read-out: Alpha-fetoprotein (AFP) gene, AFP (gene 174); assay: LTEA_HepaRG_AFP: Life Technologies and Expression Analysis (LTEA) Assay for Alpha-fetoprotein (AFP) gene using HepaRG (AID 2283472)
Method in brief: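 Measures AFP mRNA change in HepaRG after 48 h chemical exposure (8 half-log concentrations, highest 100 uM, 0.5% DMSO). Fold change relative to DMSO, fitted in both directions.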

[4] = read-out: BCL2L11 (gene 10018); assay: LTEA_HepaRG_BCL2L11: Life Technologies and Expression Analysis (LTEA) Assay for Bcl-2 (BCL2L11) gene using HepaRG (AID 2283473)
Method in brief: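 Differentiated human HepaRG cells were exposed 48 h in serum-free induction medium to eight half-log concentrations up to 100 uM in 0.5% DMSO, in duplicate. BCL2L11 mRNA was quantified by TaqMan qRT-PCR, normalized to ACTB, GAPDH and POLR2A; induction or repression fitted versus DMSO.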

[5] = read-out: Apolipoprotein A-V (APOA5) gene, APOA5 (gene 116519); assay: LTEA_HepaRG_APOA5: Life Technologies and Expression Analysis (LTEA) Assay for Apolipoprotein A-V (APOA5) gene using HepaRG (AID 2283474)
Method in brief: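 Differentiated HepaRG cells in serum-free induction medium, exposed 48 h in duplicate to eight half-log concentrations topping at 100 uM (0.5% DMSO). APOA5 mRNA by Fluidigm TaqMan qRT-PCR, normalized to ACTB, GAPDH and POLR2A; bidirectional fit versus DMSO.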

[6] = read-out: Bcl-2 (BID) gene, BID (gene 637); assay: LTEA_HepaRG_BID: Life Technologies and Expression Analysis (LTEA) Assay for Bcl-2 (BID) gene using HepaRG (AID 2283476)
Method in brief: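 Assay used HepaRG hepatic cells treated 48 h in serum-free medium with half-log dilutions from 100 uM. Endpoint: BID mRNA, qRT-PCR, normalized to ACTB/GAPDH/POLR2A.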

[7] = read-out: Cytochrome P450 (CYP24A1), CYP24A1 (gene 1591); assay: LTEA_HepaRG_CYP24A1: Life Technologies and Expression Analysis (LTEA) Assay for Cytochrome P450 (CYP24A1) using HepaRG (AID 2283478)
Method in brief: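 HepaRG cells plated 48 h, then exposed in duplicate in serum-free induction medium for 48 h to 8-point half-log series from 100 uM in 0.5% DMSO. CYP24A1 mRNA by Fluidigm qRT-PCR, normalized to ACTB, GAPDH, POLR2A; bidirectional fit versus DMSO.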

[8] = read-out: Cytochrome P450 (CYP1A2), CYP1A2 (gene 1544); assay: LTEA_HepaRG_CYP1A2: Life Technologies and Expression Analysis (LTEA) Assay for Cytochrome P450 (CYP1A2) using HepaRG (AID 2283479)
Method in brief: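 Differentiated human HepaRG cells in serum-free induction medium exposed 48 hours in duplicate to 8 half-log concentrations from 100 uM, 0.5% DMSO. CYP1A2 mRNA quantified by qRT-PCR, normalized to ACTB, GAPDH and POLR2A; bidirectional fitting versus DMSO.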

[9] = read-out: cysteine-aspartic acid protease (CASP8), CASP8 (gene 841); assay: LTEA_HepaRG_CASP8: Life Technologies and Expression Analysis (LTEA) Assay for cysteine-aspartic acid protease (CASP8) using HepaRG (AID 2283480)
Method in brief: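 qRT-PCR readout of CASP8 mRNA, normalized to three housekeeping genes, after 48 h chemical exposure of HepaRG cells; 8-point half-log series, top 100 uM, 0.5% DMSO vehicle. Bidirectional curve fitting against DMSO baseline.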

[10] = read-out: Cytochrome P450 (CYP2B6), CYP2B6 (gene 1555); assay: LTEA_HepaRG_CYP2B6: Life Technologies and Expression Analysis (LTEA) Assay for Cytochrome P450 (CYP2B6) using HepaRG (AID 2283481)
Method in brief: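 Differentiated human HepaRG cells in serum-free induction medium, dosed in duplicate for 48 h over 8 half-log concentrations topping at 100 uM (0.5% DMSO). CYP2B6 mRNA measured by TaqMan qRT-PCR, normalized to ACTB, GAPDH, POLR2A; bidirectional fit versus DMSO.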

[11] = read-out: Cytochrome P450 2C19 (Homo sapiens) (UniProt P33261); assay: LTEA_HepaRG_CYP2C19: Life Technologies and Expression Analysis (LTEA) Assay for CYP2C19 using HepaRG (AID 2283482)
Method in brief: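 Differentiated HepaRG cells in serum-free induction medium exposed 48 h in duplicate, 8 concentrations from 100 uM by half-log steps in 0.5% DMSO. CYP2C19 mRNA measured by TaqMan qRT-PCR, normalized to ACTB, GAPDH, POLR2A. Bidirectional fit versus DMSO.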

[12] = read-out: CYP2C8 (gene 1558); assay: LTEA_HepaRG_CYP2C8: Life Technologies and Expression Analysis (LTEA) Assay for CYP2C8 using HepaRG (AID 2283483)
Method in brief: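 HepaRG (human liver line), 48 h chemical exposure, 8-pt half-log series from 100 uM, 0.5% DMSO vehicle. Readout: CYP2C8 transcript by qRT-PCR, housekeeping-normalized. Bidirectional fit vs DMSO baseline.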

[13] = read-out: CYP2E1 (gene 1571); assay: LTEA_HepaRG_CYP2E1: Life Technologies and Expression Analysis (LTEA) Assay for CYP2E1 using HepaRG (AID 2283485)
Method in brief: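 Assay uses 48 h exposure of HepaRG hepatic cells, eight concentrations to 100 uM. Expression of CYP2E1 is quantified by TaqMan qRT-PCR with ACTB, GAPDH and POLR2A normalization; curves fitted in both directions relative to vehicle.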

[14] = read-out: CYP4A11 (gene 1579); assay: LTEA_HepaRG_CYP4A11: Life Technologies and Expression Analysis (LTEA) Assay for CYP4A11 using HepaRG (AID 2283486)
Method in brief: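 Differentiated HepaRG cells, 48 h after plating, exposed in duplicate for 48 h to 8 half-log concentrations up to 100 uM in 0.5% DMSO in serum-free induction medium. CYP4A11 mRNA measured by TaqMan qRT-PCR, normalized to ACTB, GAPDH and POLR2A.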

[15] = read-out: Cytochrome P450 3A4 (Homo sapiens) (UniProt P08684); assay: LTEA_HepaRG_CYP3A4: Life Technologies and Expression Analysis (LTEA) Assay for CYP3A4 using HepaRG (AID 2283487)
Method in brief: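 HepaRG, 48 h exposure, 8-pt CRC from 100 uM (half-log), 0.5% DMSO, duplicates; serum-free induction medium. Readout: CYP3A4 mRNA, qRT-PCR, ACTB/GAPDH/POLR2A normalization. Bidirectional fit vs DMSO.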

[16] = read-out: DNA damage-inducible transcript 3 (DDIT3), DDIT3 (gene 1649); assay: LTEA_HepaRG_DDIT3: Life Technologies and Expression Analysis (LTEA) Assay for DNA damage-inducible transcript 3 (DDIT3) using HepaRG (AID 2283488)
Method in brief: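 Eight-point concentration-response (100 uM highest, half-log dilutions) in HepaRG, 48 h, duplicate wells. Endpoint: qRT-PCR mRNA, normalized (ACTB, GAPDH, POLR2A), bidirectional fitting with DMSO as baseline.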

[17] = read-out: Pro-epidermal growth factor (Homo sapiens) (UniProt P01133); assay: LTEA_HepaRG_EGF: Life Technologies and Expression Analysis (LTEA) Assay for Epidermal growth factor (EGF) using HepaRG (AID 2283489)
Method in brief: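 HepaRG cells (~100,000/well, 48 h pre-culture) exposed in duplicate for 48 h in serum-free induction medium to 8 half-log concentrations up to 100 uM in 0.5% DMSO. EGF mRNA by qRT-PCR, normalized to ACTB/GAPDH/POLR2A; bidirectional fit versus DMSO.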

[18] = read-out: Early growth response protein 1 (EGR1) transcription factor, EGR1 (gene 1958); assay: LTEA_HepaRG_EGR1: Life Technologies and Expression Analysis (LTEA) Assay for Early growth response protein 1 (EGR1) transcription factor using HepaRG (AID 2283490)
Method in brief: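 HepaRG, 48 h exposure, 8-pt half-log series from 100 uM, 0.5% DMSO vehicle; EGR1 transcript by TaqMan qRT-PCR (Fluidigm array), housekeeping-normalized; bidirectional fit relative to DMSO baseline.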

[19] = read-out: Ezrin (EZR), EZR (gene 7430); assay: LTEA_HepaRG_EZR: Life Technologies and Expression Analysis (LTEA) Assay for Ezrin (EZR) using HepaRG (AID 2283491)
Method in brief: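 Read-out is EZR transcript level by qRT-PCR, normalized to three housekeeping genes and fitted bidirectionally against the DMSO control. Human HepaRG cells received test chemicals for 48 h at eight half-log concentrations up to 100 uM in 0.5% DMSO.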

[20] = read-out: Cytochrome P450 3A7 (Homo sapiens) (UniProt P24462); assay: LTEA_HepaRG_CYP3A7: Life Technologies and Expression Analysis (LTEA) Assay for CYP3A7 using HepaRG (AID 2283492)
Method in brief: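 Differentiated HepaRG cells in serum-free induction medium exposed 48 h in duplicate to 8-point half-log series from 100 uM top in 0.5% DMSO. CYP3A7 mRNA by qRT-PCR, normalized to ACTB/GAPDH/POLR2A, bidirectional fit versus DMSO.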

Measured: AC50

Chain of Cytochrome P450 3A7 (Homo sapiens) (P24462 whole entry, looked up): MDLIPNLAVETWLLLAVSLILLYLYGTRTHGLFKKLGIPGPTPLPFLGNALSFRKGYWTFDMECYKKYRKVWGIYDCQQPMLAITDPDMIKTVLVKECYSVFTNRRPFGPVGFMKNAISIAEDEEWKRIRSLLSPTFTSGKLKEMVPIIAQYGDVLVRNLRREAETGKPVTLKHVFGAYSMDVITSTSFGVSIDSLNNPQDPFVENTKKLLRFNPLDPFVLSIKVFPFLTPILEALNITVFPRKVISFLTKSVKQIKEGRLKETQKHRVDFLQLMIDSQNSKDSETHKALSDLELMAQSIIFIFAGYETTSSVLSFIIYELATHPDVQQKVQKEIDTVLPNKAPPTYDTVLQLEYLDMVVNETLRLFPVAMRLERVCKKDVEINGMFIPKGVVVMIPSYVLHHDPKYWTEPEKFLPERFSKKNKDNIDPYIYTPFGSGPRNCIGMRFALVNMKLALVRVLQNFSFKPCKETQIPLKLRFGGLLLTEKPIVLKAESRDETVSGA
Chain of Cytochrome P450 3A4 (Homo sapiens) (P08684 whole entry, looked up): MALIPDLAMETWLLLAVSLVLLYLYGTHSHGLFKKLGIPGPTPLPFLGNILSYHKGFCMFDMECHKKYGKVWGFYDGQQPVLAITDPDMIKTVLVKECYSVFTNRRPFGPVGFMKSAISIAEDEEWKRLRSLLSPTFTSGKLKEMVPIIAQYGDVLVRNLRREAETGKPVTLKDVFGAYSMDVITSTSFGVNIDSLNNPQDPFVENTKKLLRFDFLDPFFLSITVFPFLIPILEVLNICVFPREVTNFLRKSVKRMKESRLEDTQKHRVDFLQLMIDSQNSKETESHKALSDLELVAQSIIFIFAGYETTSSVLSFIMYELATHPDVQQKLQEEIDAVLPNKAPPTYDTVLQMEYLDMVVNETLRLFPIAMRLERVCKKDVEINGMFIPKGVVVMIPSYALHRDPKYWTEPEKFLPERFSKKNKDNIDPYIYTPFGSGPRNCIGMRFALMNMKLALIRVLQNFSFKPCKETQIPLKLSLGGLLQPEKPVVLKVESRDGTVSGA
Chain of Cytochrome P450 2C19 (Homo sapiens) (P33261 whole entry, looked up): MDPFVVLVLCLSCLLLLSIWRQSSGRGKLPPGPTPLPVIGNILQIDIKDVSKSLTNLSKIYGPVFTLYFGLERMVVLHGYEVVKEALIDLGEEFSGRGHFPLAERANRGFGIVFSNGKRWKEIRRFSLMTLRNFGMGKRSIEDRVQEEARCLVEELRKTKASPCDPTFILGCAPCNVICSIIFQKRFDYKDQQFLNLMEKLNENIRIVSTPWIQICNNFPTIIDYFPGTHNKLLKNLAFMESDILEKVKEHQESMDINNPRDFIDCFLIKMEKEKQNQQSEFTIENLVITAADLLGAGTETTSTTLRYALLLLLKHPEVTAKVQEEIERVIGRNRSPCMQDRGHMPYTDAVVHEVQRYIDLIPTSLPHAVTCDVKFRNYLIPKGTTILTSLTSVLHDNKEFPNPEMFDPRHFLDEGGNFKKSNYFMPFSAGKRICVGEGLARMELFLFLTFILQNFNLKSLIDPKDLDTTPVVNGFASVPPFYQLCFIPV

CC(C)(C)c1cc(O)ccc1O
inactive: all assays above

Oc1cccc2cccnc12
active: [8] 7.72 µM
inactive: all other assays above

CCOP(=S)(OCC)Oc1nc(Cl)c(Cl)cc1Cl
active: [8] 50 µM | [10] 11.4 µM | [11] 23.8 µM | [13] 50 µM | [15] 37.2 µM
inactive: all other assays above

CCOP(=S)(OCC)SCSP(=S)(OCC)OCC
active: [2] 106 nM | [3] 50 µM | [4] 228 nM | [8] 50 µM | [10] 13 µM | [11] 26.1 µM | [12] 121 nM | [13] 19.2 µM | [15] 12.5 µM | [20] 50 µM
inactive: [1] | [5] | [6] | [9] | [14] | [16] | [17] | [18] | [19]
